High-throughput results deposited in PubChem BioAssay by National Center for Advancing Translational Sciences (NCATS).
Most compounds without a hit are left out; they make up all but 7.5% or so of the library.
Rab9 prom act: activators of Rab9 promoter | Huh7 Rab9 promoter-luciferase reporter, luminescence, 24 h | Potency, µM (series often up to 9.22 µM), for inactives: top-dose activation, negative = inhibition, hits mostly activators | 320,000 tested, 2.8% active; also: % of control where 0% means no effect; nearly all actives have a fitted effect of over 60% in size
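Steps: seed 1500 Huh7 Rab9-luc cells per well, rest 2 h at 37 °C; add compound in DMSO; incubate 24 h; add luciferase reagent, 10 min ambient; read luminescence.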
SMN2 splice enh: enhancers of SMN2 splice variant expression. Potency, µM (series often up to 46.1 µM), for the others: top-dose activity change, positive = activation, actives largely listed as activators. AID 1458. 210,000 tested, 2.8% active. HEK293 SMN2-luciferase splicing reporter, luminescence, 30-36 h; also: % of control where 0% means no effect; nearly all actives have a fitted effect of over 55% in size
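HEK293 cells carry an SMN2 […]–luciferase reporter in which exon 7 inclusion puts luciferase in frame. Cells were plated 10-12 h before compound addition, then incubated 30-36 h at 37C. ONE-Glo luminescence was read; sodium butyrate at 4.5 mM final served as control.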
NPC1 promoter act: NPC1 promoter activation. AID 485313. 320,000 tested, 2.4% active. Huh7 NPC1 promoter luciferase reporter, 24 h. Potency, µM (titrated, usually from 9.22 µM), for the others: at the highest dose activation, hits mostly activators; also: % of control where 0% means no effect; nearly all actives have a fitted effect of over 60% in size
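Luminescence from an NPC1 promoter-driven luciferase reporter in stably transfected Huh7 cells was measured after 24 h compound treatment at 37 °C, followed by 10 min ambient incubation with luciferase detection reagent.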
KinaseGlo FLuc: Kinase-Glo luciferase inhibition (counter-screen); Q27757; Kinase-Glo luciferase, ATP luminescence, 8 min; Potency, µM (top dose mostly 38.3 µM), without a hit: top-dose activity change, negative = inhibition, hits mostly inhibitors; 200,000 tested, 0.28% active; also: % is scaled to controls: 0 for no effect and ±100 for the full control effect; nearly all actives have a fitted effect of over 60% in size
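Compounds were added to a substrate mix at pH 7.2 (50 mM imidazole, 10 uM ATP, within the enzyme's linear range), followed by Kinase-Glo detection reagent; luminescence was measured after 8 minutes at ambient temperature.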
ELG1 genotoxic: inducers of genotoxicity in HEK293T ELG1-luciferase cells; AID 504466; Potency, µM (top dose mostly 46 µM), without a hit: at the highest dose activity change, positive = activation, usual class: activators; 330,000 tested, 1.3% active; HEK293T ELG1-luciferase reporter, luminescence, 16 h; also: % of control where 0% means no effect; nearly all actives have a fitted effect of over 60% in size
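HEK293T cells expressing luciferase-tagged ELG1 were exposed to compound or DMSO vehicle for 16 hr at 37 °C and 5% CO2. Luciferase activity was then measured with ONE-Glo after 30 min at room temperature.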
FLuc modulator: counter-screen for miR-21 project: firefly luciferase inhibitors or activators; purified FLuc, Km substrates, luminescence inhibition; Potency, µM (doses to about 57.5 µM), without a hit: at the highest dose activity change, negative = inhibition, actives largely listed as inhibitors; 360,000 tested, 6.9% active;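 also: plate controls were vehicle for no effect and reference inhibitor for full effect; nearly all actives have a fitted effect of over 55% in size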
Target sequence (P08659 whole entry, looked up): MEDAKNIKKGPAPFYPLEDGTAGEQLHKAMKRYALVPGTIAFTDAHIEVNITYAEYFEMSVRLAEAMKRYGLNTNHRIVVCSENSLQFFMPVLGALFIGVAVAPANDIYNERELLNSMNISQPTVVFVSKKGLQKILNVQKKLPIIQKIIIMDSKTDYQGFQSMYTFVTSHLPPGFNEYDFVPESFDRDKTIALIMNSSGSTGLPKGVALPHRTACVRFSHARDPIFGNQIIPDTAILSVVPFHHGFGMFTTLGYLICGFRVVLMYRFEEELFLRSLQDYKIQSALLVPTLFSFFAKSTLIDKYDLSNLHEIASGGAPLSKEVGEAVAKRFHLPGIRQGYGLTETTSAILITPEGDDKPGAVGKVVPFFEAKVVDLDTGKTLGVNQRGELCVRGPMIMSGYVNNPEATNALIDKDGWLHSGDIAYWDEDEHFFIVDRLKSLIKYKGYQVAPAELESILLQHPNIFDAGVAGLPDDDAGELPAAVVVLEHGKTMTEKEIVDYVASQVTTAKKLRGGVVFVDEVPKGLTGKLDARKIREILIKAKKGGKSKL
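Biochemical qHTS of compounds, final roughly 60 µM downward over six points, against 10 nM purified firefly luciferase using Km concentrations of substrates (10 uM D-luciferin, 10 uM ATP) in Tris acetate pH 7.5 buffer; luminescence output.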
Numbers without * were called inactive; ? = inconclusive; · = not tested or not shown; [ ] = remark or other dose. Calls follow the shape of the dose curve; as a rule, active = well fitted curve in the direction sought with a large enough effect; inconclusive = small, poorly fitted or top-dose-only effect, or another doubt; inactive = no such curve, though single readings can be large; an effect the other way counts as inactive or inconclusive. Potency is read from the fitted curve at half-maximal effect.

SMILES	Rab9 prom act	SMN2 splice enh	NPC1 promoter act	KinaseGlo FLuc	ELG1 genotoxic	FLuc modulator
COC(=O)c1cc(-c2ccc(OC)cc2)on1	-7%	·	-1%	-6%	1%	8.5µM*
CCOc1ccc2nc(NC(=O)CN3CCN(CC)CC3)sc2c1	0%	·	4%	·	3%	-18%
COc1ccc(C2CC2/C(=N/OC(=O)c2cccs2)c2ccccc2)cc1 (stereo not drawn)	?	?	?	-2%	?	12µM*
CCN1CCN(S(=O)(=O)c2ccc(Cl)c(C(=O)NCCc3ccccc3)c2)CC1	?	·	?	·	16µM*	?
O=C(O)c1ccccc1C(=O)c1cccs1	-4%	-1%	1%	-4%	-1%	3%
O=[N+]([O-])c1ncccc1OCc1ccc(Cl)c(Cl)c1	?	·	?	·	18µM*	24µM*
Cc1ccc(CCC(=O)Nc2ccccc2F)s1	?	?	?	-24%	10µM*	7.6µM*
CC(Oc1ccc(Cl)cc1Cl)C(=O)Nc1ccncc1 (stereo not drawn)	-4%	·	-2%	·	-12%	-2%
CCCCN1C=CC(=C2N=c3cccc([N+](=O)[O-])c3=N2)C=C1	?	11µM*	?	?	?	21µM*
Cc1cc(NC(=O)CSc2nc3c(sc4ccccc43)c(=O)n2CCCN2CCOCC2)n[nH]1	-20%	35µM*	5%	2%	7%	3%
CC(C)Cn1cc(C(=O)N2CCN(c3cccc(Cl)c3)CC2)c2c3ccccc3n(C)c2c1=O	·	-37%	·	·	·	-1%
Cc1ccc([N+](=O)[O-])cc1S(=O)(=O)Nc1ccc(-c2ccc(N3CCCC3)nn2)cc1	2%	·	11%	·	6%	?
O=C(CCc1nc2ccccc2s1)OCc1ccccc1	9%	-10%	-1%	3%	0%	-18%
CCOC(=O)c1cc(NC(=O)c2ccc(OC)cc2)c(=O)n2c1oc1ccc(Cl)cc12	·	-2%	·	·	·	3%
CCc1ccc(CSc2nccn2-c2ccccc2)cc1	0%	-3%	-3%	-8%	0%	-1%
[O-]/[N+](=C\C=C\c1ccccc1)c1ccccc1	1.8µM*	·	2.5µM*	·	?	4.8µM*
O=C(CN1C(=O)CCc2cc(S(=O)(=O)N3CCOCC3)ccc21)Nc1cccc(Cl)c1	·	·	·	·	·	-10%
CN(C)c1ccc(NC(=O)CCSc2nc(-c3ccco3)cc(C(F)(F)F)n2)cc1	·	3%	·	·	·	9.5µM*
CCOC(=O)c1sc(NC(=O)c2nc(SCC)ncc2Cl)c(C(=O)OCC)c1C	·	24%	·	·	·	2%
COc1ccc(/C=C2\SC(=S)N(CCC(=O)Nc3ccccc3C(=O)O)C2=O)cc1	-1%	·	-5%	·	-2%	21µM*
CC(=O)Nc1ccc(CCc2nc3ccccc3[nH]2)cc1	18%	·	1%	·	7%	-7%
O=C(Nc1cccc(Br)c1)Nc1nc2c(s1)CCCCCC2	·	·	·	·	·	11µM*
COc1ccc2oc(C(=O)Nc3ccccn3)c(C)c2c1	4µM*	·	?	·	?	0.6µM*
Cc1ccc(/C=C(\C#N)C(=O)Nc2cccc(Br)c2)o1	·	1%	·	·	·	2%
Cc1ccccc1Cn1cc(NC(=O)c2cc(C3CC3)on2)cn1	?	·	?	·	-11%	19µM*
SMILES	Rab9 prom act	SMN2 splice enh	NPC1 promoter act	KinaseGlo FLuc	ELG1 genotoxic	FLuc modulator
O=C(N/N=C/c1ccsc1)c1c[nH]c2ccccc12	2.8µM*	·	3.5µM*	·	16µM*	11µM*
Cc1nnc(NC(=O)c2ccc(Br)cc2)s1	3.2µM*	?	?	-5%	?	2.7µM*
CC(=S)/C=C1\Sc2ccccc2N1C	-7%	-21%	-2%	-1%	-1%	-15%
O=C(N/N=C/c1cc([N+](=O)[O-])ccc1O)c1c[nH]c2ccccc12	-3%	·	0%	·	15%	-9%
CCC(=O)N(C)CCc1cc2c(c(OC)c1/C=N/NC(=O)c1ccccc1O)OCO2	-9%	-15%	-2%	0%	2%	-19%
Cc1ccccc1OCC(=O)N/N=C/C=C/c1ccccc1	-5%	11%	0%	1%	3%	-9%
CC(=O)Nc1ccc(C(=O)N/N=C/c2ccccc2OCc2ccccc2)cc1	0%	2%	-8%	0%	0%	17µM*
Cc1ccc(NC(=O)c2cnn(-c3ccccc3)c2C)cc1C	0.63µM*	·	0.4µM*	·	?	0.34µM*
O=C1C[C@H]2OCC=C3CN4CC[C@@]5(C(=O)O)[C@H](N1)C2[C@H]3C[C@H]45 (stereo partly drawn)	·	8%[9.22 µM]	·	-2%[7.66 µM]	·	·
CC(=O)N(C)/C=C1\Sc2ccccc2C1=O	-4%	-4%	-3%	-6%	5%	?
O=C(Nc1ccc2nc3n(c(=O)c2c1)CCCC3)c1cccc(F)c1	?	·	23%	·	2%	?
O=C(O)COc1ccc2c(-c3ccccc3)cc(=O)oc2c1	16%	?	10%	-1%	10%	19µM*
CC1(C)Oc2ccc3ccc(=O)oc3c2-c2cn[nH]c21	-4%	14µM*	-2%	1%	?	2%
COc1cccc(NC(=O)c2ccc3c(c2)OCCO3)c1	0.71µM*	·	1.8µM*	·	2.1µM*	0.67µM*
Cc1ccc(OCC(=O)NC(=S)Nc2ccccn2)c(Br)c1	2.8µM*	·	1.6µM*	·	0.13µM*	0.19µM*
O=C(CN1C(=O)CCC1=O)c1ccc(-c2ccccc2)cc1	?	4µM*	24%	-6%	17%	?
CC(Oc1ccc(F)cc1)C(=O)NCC1(N(C)C)CCCCC1 (stereo not drawn)	·	·	·	·	·	-2%
CCOC(=O)c1cnc2c(-c3ccccc3)cnn2c1N	0.5µM*	10µM*	0.63µM*	-6%	?	0.6µM*
Cc1ccc2cc(CCNC(=O)c3ccco3)c(=O)[nH]c2c1C	1.4µM*	7.1µM*	3.5µM*	1%	?	4.3µM*
CCCn1nnc(NC(=O)c2sc3ccccc3c2Cl)n1	3.2µM*	?	?	1%	9.2µM*	27µM*
Cc1cn2c(=O)cc(COC(=O)COc3ccc(F)cc3)nc2s1	·	·	·	·	·	-5%
COc1ccc(NC(=O)c2ccc(C(=O)c3ccccc3)o2)cc1	?	-14%	16%	-6%	-3%	?
Cc1ccc(C(=O)Nc2ccc3ccccc3c2)cc1	0.22µM*	·	0.1µM*	·	0.29µM*	0.076µM*
